Sampled rows, rich in hits. Any-hit rate of the full collection: about 2.8%.
a7 integrin act = activates integrin-mediated alleviation for muscular dystrophy; actives 0.064% (n = 350,000); alpha7betagal myoblasts, beta-gal FDG fluorescence, 48 h; Potency, µM (top dose mostly 38.3 µM), hits mostly activators; further: nearly all actives have a fitted effect of over 60% in size
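alpha7betagal+/- myoblasts (passage 13, 250/well) treated 48 h at 37C with compounds at 1:260 dilution of DMSO stock. Lysed, then beta-galactosidase activity read as FDG fluorescence (ex 480/em 540) after 30 min, with pre-read for autofluorescence.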
D3 ag = activates the human D3 dopamine receptor; actives 0.58% (n = 410,000); max activation, %; AID 652048; D3R DiscoveRx beta-arrestin cells, luminescence, 90 min; in the data active means max activation above about 30%
Target sequence (P35462 whole entry, looked up): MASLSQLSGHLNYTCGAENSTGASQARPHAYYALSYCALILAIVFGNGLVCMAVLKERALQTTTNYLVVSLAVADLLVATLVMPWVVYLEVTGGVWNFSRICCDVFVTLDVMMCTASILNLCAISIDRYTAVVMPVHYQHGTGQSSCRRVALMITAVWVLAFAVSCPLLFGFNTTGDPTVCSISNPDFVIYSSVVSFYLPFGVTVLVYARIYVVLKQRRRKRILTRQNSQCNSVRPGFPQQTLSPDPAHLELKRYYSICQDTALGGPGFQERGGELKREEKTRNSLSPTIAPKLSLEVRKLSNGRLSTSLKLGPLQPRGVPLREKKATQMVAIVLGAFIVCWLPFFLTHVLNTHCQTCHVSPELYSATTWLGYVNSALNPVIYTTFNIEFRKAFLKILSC
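Agonist-mode cell screen: cells plated at 1500/well and incubated overnight at 37 °C, then exposed to library compounds for 90 min at 37 °C. Detection reagent was added for 30–60 min at room temperature, and luminescence was read.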
CBFb RUNX1 block = blocks binding between human CBF-beta and RUNX1 | AlphaScreen CBFb-His/RUNX1-biotin binding, biochemical | Q01196+Q13951 | Potency, µM (doses to about 59.8 µM), most hits filed as inhibitors | 230,000 tested, under 10 active
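AlphaScreen binding: CBFb-His and RUNX1-biotin (30 nM each) preincubated 20 min, compound added for 15 min, then nickel and streptavidin beads for 90 min, all at room temperature. Disruption of the interaction by any mechanism counts as activity.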
DRD3 antagonist = D3 dopamine receptor (human) antagonism; P35462; D3R cells, DiscoveRx beta-arrestin luminescence, antagonist mode; stronger effect = lower value; max response, negative = inhibition, %; actives 2.5% (n = 360,000); AID 652054; in the data active means max response below about -50%; inconclusive means no clear call, values can overlap the other calls
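Cells plated overnight at 1500 cells/well, then exposed to library compounds with dopamine controls for 90 minutes at 37 degrees C. DiscoveRx reagent added for 30–60 minutes at room temperature; luminescence read, quantitative HTS format.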
PTHR1 ag = agonists of human PTHR1 parathyroid hormone receptor. Q03431. HEK293 GP2 PTHR1 cells, GloSensor cAMP luminescence, 1 h. Potency, µM (series often up to 115 µM), hits mostly activators. actives 0.075% (n = 410,000). AID 743266; further: nearly all actives have a fitted effect of over 55% in size
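HEK-293-derived GP2 cells expressing PTHR1 and a GloSensor cAMP reporter, 3,000/well, plated overnight, given luciferin plus IBMX (each 0.5 mM as added) for 1 h at 37 °C, then compound for 1 h at 37 °C. Luminescence was read after 15 min at room temperature.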
MBNL1-CUG inh = inhibitors of human MBNL1 binding to CUG repeat RNA; TR-FRET MBNL1-His/biotin-(CUG)12 binding, 665/545 ratio; Potency, µM (highest dose often 57.5 µM), hits mostly inhibitors; actives 0.036% (n = 280,000); active means well fitted inhibition curve with a large enough effect in the signal ratio, with a control signal flat, not every such curve was filed as active; inconclusive means small, poorly fitted or top-dose-only effect, or effect the other way, or a change in a side signal; inactive means no such curve, though single readings can be large or run the other way; the % refers to the signal ratio
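His-tagged MBNL1 binding to biotinylated (CUG)12 RNA was measured by TR-FRET using terbium anti-His antibody (0.055 ng/ul final) and streptavidin-XL665 (5 nM final). Compounds were titrated 92 nM to 58 uM; 60 min at room temperature.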
A number is an active result; ! = not active in a repeat; [ ] = another dose, or the depositor's remark. Unless noted, the call rests on the fitted dose curve; in most records, active means well fitted curve in the direction sought with a large enough effect; inconclusive means small, poorly fitted or top-dose-only effect, or another doubt; inactive means no such curve, though single readings can be large; an effect the other way counts as inactive or inconclusive.

CNC[C@H](CC1CCCCC1)NC[C@H](CO)NCCc1cccc(C(F)(F)F)c1 was read as a7 integrin act inactive, D3 ag inactive, DRD3 antagonist -84, PTHR1 ag inactive and MBNL1-CUG inh inactive.
`CC(=O)N1CCCc2cc(S(=O)(=O)N3CCN(C4CCCCC4)CC3)ccc21` gave a7 integrin act inactive, D3 ag inactive, CBFb RUNX1 block inactive, DRD3 antagonist -56, PTHR1 ag inactive and MBNL1-CUG inh inactive.
COc1cc(CNc2ncnc3ccc(-c4c(C)noc4C)cc23)cc(OC)c1OC was read as CBFb RUNX1 block inactive.
COc1ccc(NC(=O)NCCCN2CCc3ccccc3C2)cc1 was read as a7 integrin act inactive, D3 ag inactive, CBFb RUNX1 block inactive, DRD3 antagonist -108, PTHR1 ag inactive and MBNL1-CUG inh inactive.
Screening O=C(/C=C/c1ccccc1)c1ccc2c(c1)OCO2 returned a7 integrin act inactive, D3 ag inactive, CBFb RUNX1 block inactive, DRD3 antagonist inactive, PTHR1 ag inactive and MBNL1-CUG inh inactive.
`Cc1cc(C)c(C)c(OCCNCc2ccccc2)c1` gave a7 integrin act inactive, D3 ag inactive, DRD3 antagonist -77, PTHR1 ag inactive and MBNL1-CUG inh inactive.
For COC(=O)CC1=C(c2ccc([N+](=O)[O-])cc2)CCC1=O the results were a7 integrin act inactive, D3 ag inactive, DRD3 antagonist inactive and PTHR1 ag inactive.
Screening COc1cc2sc3cc(NCc4ccc5c(c4)OCO5)ccc3c(=O)c2cc1OC returned a7 integrin act inactive, D3 ag 41, DRD3 antagonist inactive and PTHR1 ag inactive.
For COc1ccccc1CC(O)CC1c2c(cc3c(c2OC)OCO3)CCN1C (stereo not drawn) the results were a7 integrin act inactive, D3 ag inactive, DRD3 antagonist inactive and PTHR1 ag inactive.
`N#Cc1ccccc1S(=O)(=O)N1CCN(C(=O)CN2CCCSc3ccccc32)CC1` gave a7 integrin act inactive, D3 ag inactive, DRD3 antagonist inactive and PTHR1 ag inactive.
`Cc1ccc(S(=O)(=O)CS(=O)(=O)c2ccc(C)cc2)cc1` gave a7 integrin act inactive, D3 ag inactive, DRD3 antagonist inactive and PTHR1 ag inactive.
`COc1nccnc1NS(=O)(=O)c1ccc(N=Cc2c(C)[nH]n(-c3ccc(C)c(C)c3)c2=O)cc1` gave a7 integrin act inactive, D3 ag inactive, CBFb RUNX1 block inactive, DRD3 antagonist -60, PTHR1 ag inactive and MBNL1-CUG inh inactive.
Screening CC(=O)N1CCCc2cc(S(=O)(=O)N(C)CC(=O)Nc3cccc(Cl)c3C)ccc21 returned D3 ag inactive and PTHR1 ag inactive.
Screening CC(C)(C)S(=O)(=O)N1C[C@@H]2C(=CC[C@H]3C(=O)N(c4ccccc4)C(=O)[C@@H]23)[C@@H]1CCO returned a7 integrin act inactive, D3 ag inactive, DRD3 antagonist inactive and PTHR1 ag inactive.
Screening O=C(/C=C/c1ccc(Br)cc1)NC(=S)Nc1ccc(S(=O)(=O)Nc2nccs2)cc1 returned a7 integrin act inactive, D3 ag inactive, CBFb RUNX1 block inactive, DRD3 antagonist -53, PTHR1 ag inactive and MBNL1-CUG inh inactive.
For CCn1nc(C)c2c(-c3ccccc3)cc(=O)n(C(C)C(=O)NCCc3ccc(Cl)cc3)c21 (stereo not drawn) the results were D3 ag inactive and PTHR1 ag inactive.
`O=C(Cn1c(=O)c2cccn2c2ccc(F)cc21)NCCCN1CCN(c2ccccc2F)CC1` gave a7 integrin act inactive, D3 ag inactive, DRD3 antagonist -92, PTHR1 ag inactive and MBNL1-CUG inh inactive.
`CN1CCc2cccc3c2[C@H]1Cc1ccc(O)c(O)c1-3` gave D3 ag 76!, CBFb RUNX1 block inconclusive, DRD3 antagonist inactive, PTHR1 ag inactive and MBNL1-CUG inh inactive.
`O=C(O)c1ccc(S(=O)(=O)c2ccc3c(c2)C(=O)N(NC(=O)c2ccncc2)C3=O)cc1` gave a7 integrin act inactive, D3 ag inactive, CBFb RUNX1 block inactive, DRD3 antagonist -56, PTHR1 ag inactive and MBNL1-CUG inh inactive.
For CCCCN(CC)CCCNC(=O)c1cc2cc3ccc(OC)cc3nc2o1 the results were a7 integrin act inactive, D3 ag inactive, CBFb RUNX1 block inactive, DRD3 antagonist -72, PTHR1 ag inactive and MBNL1-CUG inh inconclusive.
`O=C(Nc1cccc(Cl)c1)c1ccc(NCCCN2CCOCC2)c([N+](=O)[O-])c1` gave a7 integrin act inactive, D3 ag inactive, CBFb RUNX1 block inactive, DRD3 antagonist -89, PTHR1 ag inactive and MBNL1-CUG inh inconclusive.
For O=c1oc2cc(Oc3c([N+](=O)[O-])cc(C(F)(F)F)cc3[N+](=O)[O-])ccc2c2c1CCCC2 the results were a7 integrin act inactive, D3 ag inactive, CBFb RUNX1 block inactive, DRD3 antagonist -90, PTHR1 ag inactive and MBNL1-CUG inh inconclusive.
For O=C(NCc1ccccc1C(F)(F)F)c1cccc2c1C(=O)c1ccc(N3CCCCC3)cc1S2(=O)=O the results were a7 integrin act inactive, D3 ag 33, DRD3 antagonist inactive and PTHR1 ag inactive.
`Cc1ccc(CN2CCN(C/C=C/c3ccc(F)cc3)CC2CCO)o1` (stereo not drawn) gave a7 integrin act inactive, D3 ag inactive, CBFb RUNX1 block inactive, DRD3 antagonist -93, PTHR1 ag inactive and MBNL1-CUG inh inactive.
`CCN(CC)S(=O)(=O)c1ccc(C(=O)N2CCc3ccccc32)cc1` gave a7 integrin act inactive, D3 ag inactive, CBFb RUNX1 block inconclusive, DRD3 antagonist inactive, PTHR1 ag inactive and MBNL1-CUG inh inactive.
`COc1ccc(Cl)cc1C=CC=NNS(=O)(=O)c1ccc(C)cc1` gave a7 integrin act inactive, D3 ag inactive, DRD3 antagonist -88.5 and PTHR1 ag inactive.
For CN1CCN(c2ccc(NS(=O)(=O)c3ccc(Cl)cc3)cn2)CC1 the results were a7 integrin act inactive, D3 ag inactive, CBFb RUNX1 block inactive, DRD3 antagonist inconclusive, PTHR1 ag inactive and MBNL1-CUG inh inactive.
Screening C=CCC(C)(O)C#Cc1ccccc1 (stereo not drawn) returned CBFb RUNX1 block inactive.
`CCN1CCN(C(=O)c2cc(COc3ccc(F)c(F)c3)on2)[C@@H](C)C1=O` gave a7 integrin act inactive, D3 ag inactive, DRD3 antagonist inactive and PTHR1 ag inactive.

Assay outcomes deposited in PubChem by National Center for Advancing Translational Sciences (NCATS).
